Growth data for 33 compounds are collected here from PubChem BioAssay (NCI).

The panel holds about 83,000 compounds, 20% with a hit somewhere; the sample as a whole holds those more often.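 Testing used 96-well plates and a 48-hour single-concentration exposure. Example: -40 means 40% of the starting cells died.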 Unmarked numbers belong to inactive results. Active and inactive are the calls of the source. How the source made its calls: active means growth percent below 10; inactive means the rest.

This assay deals with MOLT-4 leukemia. The experiment in a line: NCI-60 one-dose screen, 48 h (100 = growth as untreated, 0 = no growth, -100 = all killed). Particulars: 10 µM unless noted.
Take `N#C/C(C(=O)c1ccccc1)=C1/C(=O)Nc2ccc(F)cc21`: the growth was 104%.
In the case of `C=C(C)[C@@H]1CC[C@]2(C(=O)NCCCN)CC[C@]3(C)[C@H](CC[C@@H]4[C@@]5(C)CC[C@H](O)C(C)(C)[C@@H]5CC[C@]43C)[C@@H]12` it was 2.76% [100 µM] (active).
The value for `O=C1/C(=C\c2cn(CC(O)CN3CCCCC3)c3ccccc23)c2ccccc2N1c1c(Cl)cccc1Cl` (stereo not drawn) was -30% (active).
The value for `COc1ccc(OC)c([N+](=O)[O-])c1C(=O)CNC(C)=O` was 101%; that for `Nc1cccc2c1C(=O)c1cccc(NC(=O)c3ccccc3)c1C2=O` was 41%; that for `CCNc1cc2c(cc1Br)-c1ccccc1C2=O` was 98.3%.
Regarding `CCOc1cccc2c(NC(C)CCCN(CC)CC)c(C)cnc12` (stereo not drawn), the growth was 93.2%.
The value for `COc1cc(/C=C/C(=O)/C=C/c2ccc(-n3ccnc3C)cc2)ccc1O` was 32.4%; that for `COc1cc(-c2nc(SCCC(C)C)nc(Nc3ccccc3)c2C#N)cc(OC)c1OC` was 84.3%.
As for `CN(C)C(=S)Sc1ccc([N+](=O)[O-])cc1[N+](=O)[O-]`, the growth was 0.177% (active).
The value for `Nc1ccc(Cl)c([N+](=O)[O-])c1` was 106%.
In the case of `CCCCCCCCCCCCNC(=S)N/N=C/c1ccccc1O` it was 52.4%; in that of `CC1(C)CC[C@]2(C(=O)OC(=O)[C@]34CCC(C)(C)C[C@@H]3C3=CC[C@@H]5[C@@]6(C)CCC(=O)C(C)(C)[C@@H]6CC[C@@]5(C)[C@]3(C)CC4)CC[C@]3(C)C(=CC[C@@H]4[C@@]5(C)CCC(=O)C(C)(C)[C@@H]5CC[C@]43C)[C@H]2C1`, 41.5% [100 µM]; in that of `COc1cccc(-c2[nH]c(=S)ncc2C(=O)c2ccccc2)c1`, 76.8%.
For the compound `O=C(N=c1n(-c2ccccc2)nc2n1CCN2C1=NCCN1C(=O)c1ccc(Cl)cc1)c1ccc(Cl)cc1`, the growth is 14.5%.
For `COc1cc2c(=O)[nH]c3cc([N+](=O)[O-])ccc3c2cc1[N+](=O)[O-]`, the growth was 9.72% (active).
In the case of `NC(=O)CC1C=CCC1` (stereo not drawn) it was 95.6%; in that of `O=C(Nc1cccc2ccccc12)c1cc2ccccc2cc1O`, 21.4%; in that of `Cc1ccc(N)c(O)c1`, 106%.
In the case of `CCOC(=O)CCC[P+](c1ccccc1)(c1ccccc1)c1ccccc1` it was 72%; in that of `CCN(CC)c1cc(N)c(Cc2c(N)cc(N(CC)CC)cc2Cl)c(Cl)c1`, 40.8%; in that of `CSc1nc(N)c(N=Nc2ccc(S(=O)(=O)Nc3nnc(C)s3)cc2)c(=O)[nH]1`, 106%.
In the case of `CC1(C)C(=O)/C(=C\c2cccnc2)C[C@]2(C)[C@H]3CC[C@@H]4[C@H]5[C@H](C(=O)/C=C/c6cccnc6)CC[C@]5(C(=O)O)CC[C@@]4(C)[C@]3(C)CC[C@@H]12` it was 4.49% [100 µM] (active).
For `N#CCCc1c[nH]c2ccccc12`, the growth is 96.1%.
In the case of `C[C@@H]1C[C@H]2C(=O)O[C@@H](C)[C@H](NC(=O)[C@H](Cc3cc(F)cc(F)c3)NC(=O)Nc3ccc(C4CC4)cc3F)C(=O)N3CCC[C@H]3C(=O)N3CCCC[C@H]3C(=O)N[C@@H](C)C(=O)N2C1` it was 28.6%; in that of `CCN(CC)CCCC(C)Nc1c2ccc(C)cc2nc2ccc(OC)cc12` (stereo not drawn), 9.16% (active); in that of `C#CCNC(=O)CC[C@]1(C)[C@H]2CC[C@@H]3[C@@H]([C@@](C)(O)CCC=C(C)C)CC[C@@]3(C)[C@]2(C)CC[C@H]1C(=C)C`, -29% [100 µM] (active).
As for `CC1(C)CC[C@]2(C(=O)O)CC[C@]3(C)C(=CC[C@@H]4[C@@]5(C)C/C(=C/c6ccco6)C(=O)C(C)(C)[C@@H]5CC[C@]43C)[C@@H]2C1`, the growth is 2.21% [100 µM] (active).
The value for `C=C(C)[C@@H]1CC[C@]2(C(=O)O)CC[C@]3(C)[C@H](CC[C@@H]4[C@@]5(C)C/C(=C/c6ccco6)C(=O)C(C)(C)[C@@H]5CC[C@]43C)[C@@H]12` was -8.01% [100 µM] (active).
The value for `C[n+]1cccc(NC(=O)c2ccc3ccc4ccc(C(=O)Nc5ccc[n+](C)c5)nc4c3n2)c1` was 71.5%.
The value for `Cc1ccc(S(=O)(=O)N/N=C2\CC3CCC2(C)C3(C)C)cc1` (stereo not drawn) was 111%; that for `CCOC(=O)c1nn(C2CCCCO2)c2ccc(NC(=O)Cn3nnc4ccccc43)cc12` (stereo not drawn) was 95.9%.
In the case of `Cn1cc(-c2nnc(-c3cn(C)c4ncc(Br)cc34)o2)c2ccccc21`, the growth was 93.6%.
